Compound activity as filed in PubChem.
KDM5B inhibitor: Primary screen for KDM5B Histone Demethylases FDH-coupled qHTS. KDM5B demethylase, FDH-coupled NADH fluorescence (FDH is formaldehyde dehydrogenase). Potency, µM (series often up to 57.7 µM), usual class: inhibitors. actives 2.6% (n = 220,000). AID 1347165, 2019. Lysine-specific demethylase 5B (Homo sapiens), Q9UGL1; active = well fitted inhibition curve with a large enough effect; also: 0% is about no effect; nearly all actives have a fitted effect of over 70% in size
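qHTS format, multiple compound concentrations. Buffer 50 mM HEPES pH 7.5/0.01% Tween-20; 200 nM KDM5BΔAP final; 10 min compound preincubation; substrate-mix levels 12.5 µM peptide, 25 µM α-KG, 0.25 mM NAD⁺; 30 min RT; ΔRFU.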
* marks the source's active call; other numbers are inactive results; i = inactive. The full list was thinned out, with hits kept by preference. Potency is read from the fitted curve at half-maximal effect.

SMILES	KDM5B inhibitor
O=C(Cn1nc(N2CCN(c3ccccc3)CC2)ccc1=O)Nc1ccc(F)c(Cl)c1	i
Cc1csc(NC(=O)c2nc3c(o2)CCN(Cc2ccccc2)CC3)n1	i
CCCCn1nc(C(=O)Nc2cc(C)ccc2OC)c2ccccc2c1=O	i
CN(C)S(=O)(=O)N1CCN(C(=O)Cc2ccccc2F)CC1	i
COC(=O)c1sc(=S)n(-c2cccc(C(F)(F)F)c2)c1N	i
Cc1ccc(NS(=O)(=O)c2cc(-c3cnc(C)o3)ccc2C)c(Cl)c1	i
COc1ccccc1-c1cc2c(ccn2C)c(C(=O)NCC2CCN(C)C(=O)C2)n1 (configuration not stated)	i
COc1ccc(-c2ncc3c(n2)OCCN(Cc2ccccc2)C3=O)cc1	i
Cc1noc(C)c1CC(=O)N1CCCC(c2nn(C)c(=O)n2-c2ccccc2)C1 (configuration not stated)	i
CC(=O)Nc1ccc(-c2ccc(=O)n3c2[C@@H]2C[C@@H](CN(S(=O)(=O)c4ccc(F)cc4)C2)C3)cc1	i
N#Cc1cccc(CN2CCC3(CCN(Cc4ccncc4)CC3)C(CO)C2)c1 (configuration not stated)	i
O=C1c2cnc(-c3cc4ccccc4o3)nc2OCCN1Cc1ccccc1	i
FC(F)(F)CN1CCNCC1	i
Cn1ccc2cc(-c3ccc4ncn(Cc5ccccn5)c(=O)c4n3)ccc21	i
COc1ccccc1C(=O)N1C[C@@H](F)C[C@H]1C(=O)N1CCOCC1	i
O=C(NCc1ccc2c(c1)OCO2)c1nc(-c2ccsc2)c2ccccn12	14µM*
CCO[C@H]1C[C@@H](O)C12CCN(C(=O)CCCc1ccccc1)CC2	i
O=Cc1ccc(-c2cccc(Cl)c2)cc1	32µM*
Cc1ccc(CCNc2ncncc2-c2nc(-c3ccccc3)no2)cc1	32µM*
COc1cccc(Oc2coc3cc(OC(=O)c4ccccc4Br)ccc3c2=O)c1	i
O=C(NC1CCCC1)C1(c2cccc(C(F)(F)F)c2)CCCC1	i
COCCNC(=O)c1ccc2nccn2c1	35µM*
COc1cc(-c2csc(NC3CC3)n2)cc(OC)c1OC	i
CCCNC(=O)c1cc2cc(N(C)S(C)(=O)=O)ccc2s1	i
Cc1ccccc1-c1cc(-c2c(C)noc2C)cc2c1C(=O)N(C)C2	i
SMILES	KDM5B inhibitor
O=C(CCC[C@@H]1[C@H]2CCCN3CCC[C@@H](CN1Cc1ccccc1)[C@@H]23)N1CCOCC1	i
O=C1CC2(CCN(Cc3cccnc3)CC2)Oc2cc(Cl)ccc21	i
O=C(NC[C@H]1Cn2c(-c3ccc4c(c3)OCO4)cnc2CO1)Nc1ccc(F)cc1	28µM*
O=C(Nc1ccc2c(c1)CCC2)c1cc2n(n1)CC(c1ccc(Cl)cc1)OC2 (configuration not stated)	32µM*
Cc1ccc(NC(NC(=O)c2ccco2)C(=O)c2ccccc2)cc1 (configuration not stated)	i
CCCc1noc(-c2ccn3c(CNC(=O)CCC4CCCC4)nnc3c2)n1	3.5µM*
COc1ccc(CC(=O)N2CC[C@@H](CC(=O)O)[C@@H](CCN3CCC[C@H]3C(N)=O)C2)cc1	i
COc1ccc2[nH]c3c(c2c1)CCNC31CCN(C(=O)C(C)(C)C)CC1	25µM*
CC1=C[C@@H](CNS(=O)(=O)c2ccc(C#N)cc2)[C@H](C(C)C)C[C@H]1CC(=O)N1CCOCC1	i
CNC(=O)[C@@H]1CN(C(=O)c2ccc3[nH]ccc3c2)C[C@H]1COC	i
Cn1cc(C(=O)N2CCOc3c(O)cc(-c4csc5ccccc45)cc3C2)cn1	i
CCCCN(C)C(=O)Cn1c(C2CC(=O)N(c3cccc(C)c3)C2)nc2ccccc21 (configuration not stated)	i
CCC(=O)N(C1CCOCC1)C1CCN(S(=O)(=O)c2ccccc2F)CC1	i
COc1cc(OC)cc(-c2nc(-c3nnn4c3COC(c3ccc(Cl)cc3)C4)no2)c1 (configuration not stated)	i
COc1ccc(SCCC(=O)OCc2ccc(C#N)cc2)cc1	i
CC(=O)N1CCCCCC1c1nc(-c2cccnc2)no1 (configuration not stated)	i
Cc1ccc(CC(=O)N2CCc3cn(C)c4cccc(c34)C2)cc1	28µM*
O=C(NCCNC(=O)c1cc(-c2ccncc2)nc2ccccc12)c1ccco1	i
O=C1NC(=NC2CCCCC2)C2(CCN(CC3CCCCC3)C2)N1c1cc(F)cc(F)c1 (configuration not stated)	i
O=C1[C@@H]2C[C@@H](CN2Cc2ccc3c(c2)OCO3)Oc2ccccc2N1CC1CC1	i
O=C(O)C1CCc2nnc(C3CCCN([S+](=O)([O-])c4ccccc4)C3)n21 (configuration not stated)	56µM*
Cc1c(C(=O)NC(C)c2ccccc2)[nH]c2c1C(=O)CCC2 (configuration not stated)	i
Cc1ccc(-c2cc(C(=O)NC3CC3)c3ccccc3n2)cc1	i
COCCNC(=O)CN1C(=O)COc2ccc(S(=O)(=O)N3CCCCCC3)cc21	i
CCNC(=O)c1ccc(CSc2nc3ccncc3n2Cc2ccc(F)cc2)cc1	i
SMILES	KDM5B inhibitor
CN1C[C@@H](NC(=O)c2ccc3c(c2)OCO3)C[C@H]1c1nc(-c2ccc(Cl)cc2)no1	32µM*
O=[S+]([O-])(c1ccncc1)c1nnn2c1nc(NCc1ccc(F)cc1)c1ccccc12	i
COc1ccc(OC)c(CC(=O)N2CCC3(CC2)OCCCC3O)c1 (configuration not stated)	i
Cc1ccccc1-c1nc2cnccn2c1NCCC(=O)N(C)Cc1ccccc1	28µM*
O=C(Cc1ccc(F)cc1)NC1CCN(c2cc(-c3ccc(F)cc3)[nH]n2)CC1	i
Cc1nccn1CC(=O)NCC1CCN(c2cc(-c3ccc(Cl)cc3)[nH]n2)CC1	i
CN1Cc2nc(OCc3ccc(F)cc3)ccc2OCC1=O	i
COc1ccccc1NC(=O)C(C)N(c1ccccc1)S(C)(=O)=O (configuration not stated)	i
Cc1cccc(-c2cccc(NC(=O)C3CCCN(C(=O)c4cccc(C)n4)C3)c2)c1 (configuration not stated)	i
O=C(N[C@@H]1CCOC[C@H]1Oc1ccccn1)c1cccc2c1OCCO2	i
Cc1cc(C)nc(CNC(=O)c2ccc3nc(-c4ccc(F)cc4)cn3c2)n1	28µM*
COc1ccccc1Nc1nc(-c2ccccc2F)nc2ccccc12	i
Cc1ccc(CNS(=O)(=O)c2cc3c(cc2C)N(C)CCO3)cc1	i
CCOc1ccc(CN(CC)Cc2cc(=O)oc3ccc(OC)cc23)cc1	i
CC1CCN(c2nc3c(-c4cccc(Br)c4)nnn3c3ccccc23)CC1	i
C/C(=C/C(=O)NS(=O)(=O)C(C)C)c1ccc(F)cc1	i
Cc1cnc(C2CCOCC2)n1C1CCN(C(=O)Nc2ccc3c(c2)OCCO3)CC1	i
COc1ccc(CCNC(=O)CSCc2cnn(-c3ccccc3)c2-n2cccc2)c(OC)c1	i
Cc1noc(C)c1C(=O)NCc1ccnc(OC2CCCCC2)c1	i
Cc1[nH]c2ccccc2c1C(=O)C(=O)Nc1ccc(F)c(Cl)c1	i
Cc1ccccc1OCC(=O)N1CCC(c2nc3ccccc3s2)CC1	i
